Source: PubChem
CYP2C19 act = cytochrome P450 2C19 (human) activation; P33261; recombinant CYP2C19, luciferin-H EGE luminescence; stronger effect = higher value; 0 = fully inhibited enzyme, 1 = untreated enzyme; activation factor at 5 µM; 96,000 tested, under 10 active;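 active = activation factor of at least 2 at 5 µM in the primary screen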
Target sequence (P33261 whole entry, looked up): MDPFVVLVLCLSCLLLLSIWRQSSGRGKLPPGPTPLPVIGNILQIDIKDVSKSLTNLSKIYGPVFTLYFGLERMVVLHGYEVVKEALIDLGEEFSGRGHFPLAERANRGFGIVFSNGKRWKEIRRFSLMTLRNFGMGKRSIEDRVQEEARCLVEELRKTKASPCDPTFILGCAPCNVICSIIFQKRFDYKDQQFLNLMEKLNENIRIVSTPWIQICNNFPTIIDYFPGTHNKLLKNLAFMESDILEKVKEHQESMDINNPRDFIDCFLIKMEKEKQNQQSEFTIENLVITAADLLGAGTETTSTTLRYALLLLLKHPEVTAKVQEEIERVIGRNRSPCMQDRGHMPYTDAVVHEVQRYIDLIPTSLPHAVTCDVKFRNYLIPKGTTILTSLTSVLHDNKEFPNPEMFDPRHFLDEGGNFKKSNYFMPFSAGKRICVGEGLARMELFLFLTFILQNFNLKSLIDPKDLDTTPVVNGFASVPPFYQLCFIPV
CYP2C19 inhib = human CYP2C19 inhibition; AID 778; inhibition, % at 5 µM; P33261; CYP2C19 Supersomes, luciferin-H EGE luminescence, 30 min; hit rate 21% among 96,000;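 active = CYP2C19 inhibition above a set limit at 5 µM in the primary screen, cut at about 50% in these data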
CYP2C9 activ = CYP2C9 (human) activation; P11712; recombinant CYP2C9, luciferin-H conversion, luminescence; stronger effect = higher value; factor 1 = untreated enzyme, 0 = blocked; activation factor at 5 µM; hit rate 1.4% among 96,000; AID 1024;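 active = activation factor of 2 or more for CYP2C9 at a 5 µM dose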
sEH act = soluble epoxide hydrolase (human) activation. P34913. purified human sEH enzymatic activity, activator screen. activation, % at 2 µM. hit rate 0.04% among 91,000. AID 717; in the data active = activation above about 37%
CYP2C9 inh = blocks human cytochrome P450 2C9; inhibition, % at 5 µM; CYP2C9 Supersomes, luciferin-H conversion, luminescence; hit rate 20% among 96,000; AID 777; P11712;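 active = blocking of liver enzyme CYP2C9 beyond about 50% at 5 µM, limit read from the data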
sEH inhibitor = inhibitors of human soluble epoxide hydrolase; P34913; recombinant human sEH enzymatic activity assay; AID 707; inhibition, % at 2 µM; hit rate 0.34% among 91,000; in the data active = inhibition above about 80%
A number is an active result. Only some compounds are listed: those with a hit (about 27% of all), similar ones and a draw of the others.

For CCOC(=O)c1[nH]c2ccc(Br)cc2c1NC(=O)CCN1CCN(C(=O)OCC)CC1 the results were CYP2C19 act inactive, CYP2C19 inhib inactive, CYP2C9 activ inactive and CYP2C9 inh 76.
For CCSC1=C(C#N)C(c2ccccc2C)CC(=O)N1 (configuration not stated) the results were CYP2C19 act inactive, CYP2C19 inhib inactive, CYP2C9 activ inactive and CYP2C9 inh inactive.
`COc1ccc(C(=O)SC2=NCCS2)cc1OC` gave CYP2C19 act inactive, CYP2C19 inhib inactive, CYP2C9 activ 2.1, sEH act inactive, CYP2C9 inh inactive and sEH inhibitor inactive.
For Nc1nonc1-n1nnc(C(=O)c2ccccc2)c1-c1ccccc1 the results were CYP2C19 act inactive, CYP2C19 inhib 98.1, CYP2C9 activ inactive, sEH act inactive, CYP2C9 inh 90.9 and sEH inhibitor inactive.
For COc1ccc(NC(=O)c2cccc(N3C(=O)NC4CC3(C)Oc3ccccc34)c2)cc1 (configuration not stated) the results were CYP2C19 act inactive, CYP2C19 inhib 89, CYP2C9 activ inactive, sEH act inactive, CYP2C9 inh 90 and sEH inhibitor inactive.
CCOc1cc(NC(=O)C2CC2)c(OCC)cc1NC(=O)c1cccnc1 was read as CYP2C19 act inactive, CYP2C19 inhib 97, CYP2C9 activ inactive and CYP2C9 inh inactive.
Screening CCOC(=O)c1c(C)nc2sc(C(=O)Nc3ccc(OC)cc3)c(N)c2c1-c1ccc(OC)cc1 returned CYP2C19 act inactive, CYP2C19 inhib 81.3, CYP2C9 activ inactive, sEH act inactive, CYP2C9 inh 85.1 and sEH inhibitor inactive.
`CCOC(=O)c1ccc(N2C(=O)CC(N3CCOCC3)C2=O)cc1` (configuration not stated) gave CYP2C19 act inactive, CYP2C19 inhib inactive, CYP2C9 activ inactive, sEH act inactive, CYP2C9 inh inactive and sEH inhibitor inactive.
For Cc1c(C(=O)Nc2ccncc2)oc2ccccc12 the results were CYP2C19 act inactive, CYP2C19 inhib 97.9, CYP2C9 activ inactive, sEH act inactive, CYP2C9 inh 53.0 and sEH inhibitor inactive.
Screening CCCC(=O)Nc1cccc(NC(=O)c2ccccc2Br)c1 returned CYP2C19 act inactive, CYP2C19 inhib inactive, CYP2C9 activ inactive, sEH act inactive, CYP2C9 inh inactive and sEH inhibitor inactive.
`CCN(CC(=O)NC(c1ccccc1)c1ccccc1)Cc1nc2ccccc2c(=O)[nH]1` gave CYP2C19 act inactive, CYP2C19 inhib 65, CYP2C9 activ inactive, sEH act inactive, CYP2C9 inh inactive and sEH inhibitor inactive.
COc1ccc(-c2nnnn2CCc2ccccc2)cc1 was read as CYP2C19 act inactive, CYP2C19 inhib 98, CYP2C9 activ inactive, sEH act inactive, CYP2C9 inh 71 and sEH inhibitor inactive.
Screening COc1ccc(NC(=O)CN2c3cccc4cccc(c34)S2(=O)=O)cc1 returned CYP2C19 act inactive, CYP2C19 inhib inactive, CYP2C9 activ 2.8, sEH act inactive, CYP2C9 inh inactive and sEH inhibitor inactive.
`Cc1ccc(NC(=O)C2C3/C=C\CCCCC32)cc1C` (configuration not stated) gave CYP2C19 act inactive, CYP2C19 inhib inactive, CYP2C9 activ inactive, sEH act inactive, CYP2C9 inh inactive and sEH inhibitor inactive.
For O=C1c2ccccc2NC(c2ccc3c(c2)OCO3)N1O (configuration not stated) the results were CYP2C19 act inactive, CYP2C19 inhib inactive, CYP2C9 activ inactive, sEH act inactive, CYP2C9 inh inactive and sEH inhibitor inactive.
Screening O=C(CC(c1ccccc1)c1ccccc1O)NCCN1CCOCC1 (configuration not stated) returned CYP2C19 act inactive, CYP2C19 inhib 54, CYP2C9 activ inactive and CYP2C9 inh inactive.
`Cc1nc(COC(=O)c2c(C)nn(-c3ccccc3)c2C)cs1` gave CYP2C19 act inactive, CYP2C19 inhib inactive, CYP2C9 activ inactive, sEH act inactive, CYP2C9 inh 69 and sEH inhibitor inactive.
Screening O=C(c1ccc(Cl)c(F)c1F)N1CCOCC1 returned CYP2C19 act inactive, CYP2C19 inhib inactive, CYP2C9 activ inactive, sEH act inactive, CYP2C9 inh inactive and sEH inhibitor inactive.
For CC1=CC(C#N)(C#N)C(C#N)(C#N)C(c2ccccc2)N1 (configuration not stated) the results were CYP2C19 act inactive, CYP2C19 inhib inactive, CYP2C9 activ inactive, sEH act inactive, CYP2C9 inh 90 and sEH inhibitor inactive.
For O=C(c1n[nH]c(=O)c2ccccc12)N1CCN(c2ccc(F)cc2)CC1 the results were CYP2C19 act inactive, CYP2C19 inhib inactive, CYP2C9 activ inactive, sEH act inactive, CYP2C9 inh inactive and sEH inhibitor inactive.
CCOC(=O)Cn1c(S(=O)(=O)Cc2ccc(Cl)cc2)nc(-c2ccccc2)c1-c1ccccc1 was read as CYP2C19 act inactive, CYP2C19 inhib inactive, CYP2C9 activ inactive, sEH act inactive, CYP2C9 inh 50 and sEH inhibitor inactive.
`CCN1C(=O)/C(=C\N2CCCCCC2)SC1=S` gave CYP2C19 act inactive, CYP2C19 inhib 56, CYP2C9 activ inactive and CYP2C9 inh inactive.
For O=C(NCc1cccnc1)C1CCCN(S(=O)(=O)c2ccc(Cl)cc2)C1 (configuration not stated) the results were CYP2C19 act inactive, CYP2C19 inhib 85, CYP2C9 activ inactive, sEH act inactive, CYP2C9 inh 77 and sEH inhibitor inactive.
Screening COc1ccc(NC(=O)c2oc3ccccc3c2NC(=O)c2ccco2)c(OC)c1 returned CYP2C19 act inactive, CYP2C19 inhib inactive, CYP2C9 activ inactive and CYP2C9 inh inactive.
Screening N#Cc1c(-c2ccc3c(c2)OCO3)ccn2nc(-c3cccc(C(F)(F)F)c3)nc12 returned CYP2C19 act inactive, CYP2C19 inhib inactive, CYP2C9 activ inactive, sEH act inactive, CYP2C9 inh inactive and sEH inhibitor inactive.
Screening Cc1nn(Cc2ccccc2)c(C)c1NC(=O)CSc1nc2sc3c(c2c(=O)n1C)CCC3 returned sEH act inactive and sEH inhibitor inactive.
For Cc1c(Cl)cccc1NC(=O)CCCN1C(=O)CCC1=O the results were CYP2C19 act inactive, CYP2C19 inhib inactive, CYP2C9 activ inactive, sEH act inactive, CYP2C9 inh inactive and sEH inhibitor inactive.
Screening CCc1ccc(N2CC(C(=O)Nc3nccs3)CC2=O)cc1 (configuration not stated) returned CYP2C19 act inactive, CYP2C19 inhib inactive, CYP2C9 activ inactive, sEH act inactive, CYP2C9 inh inactive and sEH inhibitor inactive.
Screening COc1ccc(S(=O)(=O)Nc2ccc(N(C)C(C)=O)cc2)cc1 returned CYP2C19 act inactive, CYP2C19 inhib 93, CYP2C9 activ inactive, sEH act inactive, CYP2C9 inh 83 and sEH inhibitor inactive.
For CC(NS(=O)(=O)c1ccc(CCC(=O)NCC2CCCO2)cc1)c1ccccc1 (configuration not stated) the results were sEH act inactive and sEH inhibitor inactive.
